Drawing on PubChem BioAssay, this text covers z-score for 26 compounds.

Molecules are shown by their SMILES. Calls of active or inactive are those of the source.

This assay in a line: E. coli DRC41 culture turbidity changes, primary screen, E. coli filamentation inducer project, strain DRC41, OD650, 48 h (AID 1152).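 Further: E. coli MC1000 strain DRC41 lacking acrAB efflux pump and sulA.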 The settings on record: E. coli DRC41 (acrAB sulA), higher = more signal, called active from +8 up or from −8 down.
In the case of `COc1ccc([Si](C)(C)[C@@H]2[C@@H](CCO)O[C@]3(C(=O)N(Cc4cccc(N5CCOC5=O)c4)c4ccccc43)[C@H]2C)cc1`, the z-score is -0.196 (inactive).
As to `CCOC(=O)C1=CC[C@H]2C(=O)N(c3ccccc3)C(=O)[C@@H]12`, the z-score is -1.58 (inactive).
To `CCOC(=O)C[C@H]1[C@H](OC(=O)c2ccc(C(=O)c3ccccc3)cc2)[C@@H](NC(=O)Cc2ccc(OC)cc2)c2cc(OCCCO)ccc2N1C(=O)c1ccc2ccccc2n1` belongs 0.378 (inactive); to `COC(=O)[C@@]1(Cc2ccc(F)cc2)[C@H]2c3cc(C(=O)N(C)C)n(Cc4cc(C)n(C)n4)c3C[C@H]2CN1C(=O)c1ccccc1`, -1.48 (inactive); to `CCCC[C@@H]1C[C@H]1[C@@H](NC(=O)c1cccnc1)c1ccc(Cl)cc1`, -3.66 (inactive).
To `[N-]=[N+]=Nc1ccccc1C[C@@]1(C(=O)N2CCCCC2)N=C(c2ccc(OCCCO)cc2)O[C@@H]1c1ccccc1N=[N+]=[N-]` belongs 0.0693 (inactive).
To `C=CCC(OC(C)=O)[C@@H]1[C@@H](N(Cc2ccc(-c3cccc(C(F)(F)F)c3)o2)C(=O)c2cccc3ccccc23)c2cc(OCCCO)ccc2N1C(=O)Cc1ccc2ccccc2c1` (stereo partly specified) belongs -0.599 (inactive).
As to `CCCCN1CC=CC23O[C@@H]4C=CCOC(=O)[C@@H]4[C@H]2C(=O)N(CCCCCCO)[C@@H]3C1=O` (stereo partly specified), the z-score is -0.413 (inactive).
To `O=C1C2C=CC(C(O)C=Cc3ccc([N+](=O)[O-])cc3)N(n3cnnc3)C2C(=O)N1Cc1ccccc1` (stereo unspecified) belongs -0.892 (inactive).
Turning to `O=C1[C@H]2C=C(Br)[C@H](C[C@@H]2OCCCCCCO)[C@@]12CO2`, the z-score was -1.69 (inactive).
Consider `CCCCCCCCCCC(O)C1C=CC2C(=O)NC(=O)C2N1Nc1ccc(Cl)cc1Cl` (stereo unspecified), for which the z-score was -2.32 (inactive).
`C=CC1c2cc(O)c(OC)cc2CCN1Cc1cccc(OC(F)(F)F)c1` (stereo unspecified): the z-score was 0.277 (inactive).
Take `CC(C)[Si](C#C[Si](C(C)C)(C(C)C)C(C)C)(O[C@H](C)c1cn(Cc2ccccc2)nn1)C(C)C`: the z-score is 1.82 (inactive).
To `O=C1O[C@H](c2ccccc2)[C@H](c2ccccc2)N2[C@H]1[C@@H](C(=O)NC[C@H](O)c1ccccc1)[C@]1(C(=O)Nc3ccc(C#CC4=CCCCC4)cc31)[C@H]2c1ccccc1OCCO` belongs -0.161 (inactive).
To `COc1ccc(-c2cc3c(c(Cc4ccccc4)n2)[Si](C(C)C)(C(C)C)OC3)cn1` belongs -1.28 (inactive); to `C=CCC(OC(C)=O)[C@@H]1[C@@H](N(Cc2ccc(-c3cccc(C(F)(F)F)c3)o2)C(=O)Cc2ccc(OC)cc2)c2cc(OCCCO)ccc2N1C(=O)c1ccc2ccccc2c1` (stereo partly specified), 0.0395 (inactive).
To `CCC(CC)C(O)C1C=CC2C(=O)N(c3ccccc3)C(=O)C2N1Nc1ccccc1` (stereo unspecified) belongs 0.878 (inactive); to `CN1C(=O)C2C=CC(C(O)c3c(F)cccc3Cl)N(NC(=O)OC(C)(C)C)C2C1=O` (stereo unspecified), -0.963 (inactive); to `C=C[C@H](C)[C@@H](OC(=O)Nc1ccc(SC)cc1)c1ccc(O)c2ccccc12`, -0.751 (inactive).
As to `COc1ccccc1CN1C(=O)c2ccccc2[C@@H](C(=O)NCc2ccccc2)[C@@H]1c1ccc(CO)cc1`, the z-score is -0.0367 (inactive).
Turning to `O=C1OCC=C[C@H]2OC34C=CCN(Cn5nnc6ccccc65)C(=O)[C@H]3N(CCCCCO)C(=O)[C@@H]4[C@@H]12` (stereo partly specified), the z-score was 0.911 (inactive).
Consider `Cc1ccc(S[C@]2(C(=O)NCC(C)C)CC(=O)N(Cc3cc(C(F)(F)F)cc(C(F)(F)F)c3)[C@@H]2c2ccc(CO)cc2)cc1`, for which the z-score is -0.687 (inactive).
On to `CS(=O)(=O)CCOC(=O)C1=CC(CCCO)=CC(C2CC2)N(Cc2cc3c(cc2Br)OCO3)C=C1C(=O)OCCS(C)(=O)=O` (stereo unspecified), for which the z-score was 0.307 (inactive).
As for `C=CCOC(=O)[C@H]1[C@@H]2C(=O)O[C@@H](c3ccccc3)[C@@H](c3ccccc3)N2[C@@H](c2ccc(OCCOC(=O)[C@H]3C[C@H]4C(=O)N[C@@H](CCCCN(C)C)C(=O)N4[C@H]3c3cccc(OCCO)c3)cc2)[C@]12C(=O)Nc1ccc(I)cc12`, the z-score is -1.61 (inactive).
Consider `COc1ccc([Si](C)(C)[C@H]2[C@H](CC(=O)N3CCC[C@H]3CO)O[C@@]3(C(=O)N(Cc4cccc(N5CCOC5=O)c4)c4ccccc43)[C@@H]2C)cc1`, for which the z-score was 1.18 (inactive).
`O=C1OCCC=C[C@H]2OC34C=CCN(c5ccc(Cl)cc5)C(=O)[C@H]3N(CCCO)C(=O)[C@@H]4C12` (stereo partly specified): the z-score is 0.565 (inactive).
